Inconclusive results are not listed. Some compounds were tested as several samples or in several runs, with calls that do not always agree. Active and inactive are the calls of the source. Unless noted, the call rests on the fitted dose curve; in most records, active means well fitted curve in the direction sought with a large enough effect in the repeat runs; inconclusive means weak or mixed curves; inactive means no such curve, though single readings can be large; an effect the other way counts as inactive or inconclusive.

The nature of experiment [1]: qHTS assay for small molecule agonists of the p53 signaling pathway (AID 651631; calls by dose curve; further: nearly all actives have a fitted effect of over 15% in size; further: potency means the concentration at half of the fitted maximal effect). The procedure, abridged: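 Read-out is beta-lactamase FRET fluorescence measured 2 h after substrate addition at room temperature, in HCT-116 cells with a p53 response element-driven reporter exposed to compounds for 16 h at 37 °C.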
(In general: qHTS replaces the single test concentration by a dilution series.)

A short description of experiment [2]: qHTS assay to test for compound auto fluorescence at 590 nm (red) in HepG2 cells (AID 720674). The procedure, abridged: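 HepG2 cells, 2,000 per well in MEM with 10% FBS, attached overnight at 37 C, then got 23 nL compound or DMSO. After 1 hr at 37 C, 5% CO2, red fluorescence was read at 540/590 nm against Rose Bengal sodium as reference.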
A short description of experiment [3]: qHTS assay to test for compound auto fluorescence at 535 nm (green) in HepG2 cells (AID 720675).
A short description of experiment [4]: qHTS assay to test for compound auto fluorescence at 460 nm (blue) in HEK293 cells (AID 720678). The procedure, abridged:
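Measured: blue fluorescence (Ex 405/Em 460 nm) of compound-treated HEK293 cells, incubated overnight at 37C with 5% CO2 and scaled to triamterene equivalents.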

Experiment [5] is described as follows: qHTS assay to test for compound auto fluorescence at 590 nm (red) in HEK293 cells (AID 720679). The procedure, abridged:
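Using HEK293 cells at 2,000 per well, the screen added 23 nL of each compound after cell attachment and incubated overnight (37C, 5% CO2). The plate reader then captured red-label fluorescence, Ex/Em 540/590nm.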

Experiment [6] can be described thus: qHTS assay for small molecule agonists of the p53 signaling pathway - cell viability (AID 651633; calls by dose curve; further: nearly all actives have a fitted effect of over 30% in size; further: potency means the concentration at half of the fitted maximal effect). The method in brief: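 p53RE-bla cells were treated with compound for 16 hours at 37 C. Cytotoxicity was then measured as CellTiter-Glo luminescence after 30 min at room temperature.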
Experiment [7] can be described thus: qHTS assay for small molecules that induce genotoxicity in human embryonic kidney cells expressing luciferase-tagged ATAD5 - cell viability (AID 651634; calls by dose curve; further: nearly all actives have a fitted effect of over 25% in size; further: potency means the concentration at half of the fitted maximal effect). The method in brief:
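Live-cell protease activity (CellTiter-Fluor, fluorescence) indicates viability. HEK293T cells with luciferase-tagged ATAD5; 15.5 hr compound treatment at 37C.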

A short description of experiment [8]: qHTS assay for small molecules that induce genotoxicity in human embryonic kidney cells expressing luciferase-tagged ATAD5 (AID 651632). Further: nearly all actives have a fitted effect of over 15% in size. The procedure, abridged: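 Genotoxicity read-out via ATAD5-luciferase: HEK293T cells, 16 hr compound incubation at 37C, Amplite detection.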
A short description of experiment [9]: qHTS assay for small molecule disruptors of the mitochondrial membrane potential - cell viability (AID 720634; calls by dose curve; further: nearly all actives have a fitted effect of over 20% in size; further: potency means the concentration at half of the fitted maximal effect). The procedure, abridged:
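Human hepatoma HepG2 cells were treated for 1 hr with test chemicals, then given m-MPI dye and CellTiter-Glo. Cell viability reflects luminescence proportional to cellular ATP.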

Experiment [10] is described as follows: qHTS assay for small molecule disruptors of the mitochondrial membrane potential (AID 720635). Further: potency means the concentration at half of the fitted maximal effect. The procedure, abridged: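 HepG2 cells exposed to compound 1 hr at 37C, then Mito-MPS dye 30 min. Ratio read of aggregate (540/590 nm) versus monomer (490/535 nm) fluorescence.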

As for `CC1=C(/C=C/C(C)=C/C=C/C(C)=C/C=C/C=C(C)/C=C/C=C(C)/C=C/C2=C(C)C[C@@H](O)CC2(C)C)C(C)(C)C[C@H](O)C1`, in [1], the Potency is 29.8 µM (active). The Potency entry in experiment [2], in experiment [3], in experiment [4] and in [5] was “inactive” throughout.

Regarding `C/C=C1\NC(=O)[C@H]2CSSCC/C=C/[C@H](CC(=O)N[C@H](C(C)C)C(=O)N2)OC(=O)C(C(C)C)NC1=O` (stereo partly drawn), the Potency in experiment [1] is 7.5 µM (active); in [6], 1.5 µM (active); in experiment [7], 7.5 µM (active). Moreover, the Potency result in experiment [2], in experiment [3], in experiment [4] and in experiment [5] was “inactive” throughout.

Consider `CCCCCCCCCCCCCCCCCC(=O)OC[C@@H](O)[C@H]1OC[C@H](O)[C@H]1O`, for which the Potency result in [8], in experiment [6], in experiment [7], in experiment [9], in [10] and in [2] was “inactive” each time. In addition, the Potency entry in [3] and in [4] was “inactive” throughout.

As for `Nc1ncnc(Nc2ccc(Cl)cc2)n1`, the Potency entry in [1], in experiment [6], in [7], in experiment [2], in experiment [3] and in experiment [4] was “inactive” throughout. In addition, the Potency result in experiment [5] was “inactive”.

For the compound `CO[C@H]1C[C@@H]2CC[C@@H](C)[C@@](O)(O2)C(=O)C(=O)N2CCCC[C@H]2C(=O)O[C@H]([C@H](C)C[C@@H]2CC[C@@H](OCCO)[C@H](OC)C2)CC(=O)[C@H](C)/C=C(\C)[C@@H](O)[C@@H](OC)C(=O)[C@H](C)C[C@H](C)/C=C/C=C/C=C/1C`, the Potency entry in [8], in experiment [9], in [2], in experiment [3], in [4] and in experiment [5] was “inactive” each time. The Potency in experiment [6] is 21.1 µM (active); in experiment [7], 29.8 µM (active); in experiment [10], 21.1 µM (active).

Regarding `C[C@@H]1C[C@H]2[C@@H]3CCC4=CC(=O)C=C[C@]4(C)[C@@]3(F)[C@@H](O)C[C@]2(C)[C@@]1(O)C(=O)COC(=O)c1cccc(S(=O)(=O)O)c1`, the Potency result in experiment [1], in experiment [6], in experiment [7], in experiment [9], in [2] and in experiment [3] was “inactive” in each case. Besides, the Potency entry in [4] and in experiment [5] was “inactive” throughout.

Consider `COC(=O)[C@H]1[C@H]2C[C@@H]3c4[nH]c5ccccc5c4CCN3C[C@H]2C[C@@H](OC(=O)c2cc(OC)c(OC)c(OC)c2)[C@@H]1OC`, for which the Potency result in experiment [8], in experiment [7], in [9], in experiment [2], in [3] and in experiment [4] was “inactive” each time. The Potency entry in experiment [5] was “inactive”. The Potency in [6] is 5.31 µM (active) and inactive; in experiment [10] it was 3.35 µM (active).

In the case of `CC(O)[C@@H]1NC(=O)[C@H](Cc2ccccc2)NC(=O)[C@H](C(C)O)NC(=O)[C@H](CCCCN)NC(=O)[C@H](Cc2c[nH]c3ccccc23)NC(=O)[C@H](Cc2ccccc2)NC(=O)[C@H](Cc2ccccc2)NC(=O)[C@H](CC(N)=O)NC(=O)[C@H](CCCCN)NC(=O)[C@@H](NC(=O)CNC(=O)[C@H](C)N)CSSC[C@@H](C(=O)O)NC(=O)[C@H](CO)NC1=O` (stereo partly drawn), the Potency result in experiment [8], in [6], in experiment [7], in experiment [9], in experiment [10] and in [2] was “inactive” throughout. For the same compound, the Potency result in [3], in experiment [4] and in [5] was “inactive” throughout.

With `OCCO[C@@H]1[C@@H](O)[C@H](O)[C@@H](CO)O[C@@H]1O`, the Potency result in experiment [1], in experiment [6], in experiment [9], in [10], in experiment [2] and in experiment [3] was “inactive” each time. Also, the Potency result in [4] and in experiment [5] was “inactive” throughout.

For the compound `O=P(O)(O)OC[C@H](O)CO`, the Potency entry in experiment [8], in [6], in experiment [7], in [9], in experiment [10] and in experiment [2] was “inactive” in each case. In addition, the Potency entry in [3] and in experiment [4] was “inactive” in each case.

`O=C(O)COc1ccc(CCNS(=O)(=O)c2ccccc2)s1`: the Potency entry in experiment [8], in [6], in experiment [7], in experiment [9], in experiment [10] and in experiment [2] was “inactive” throughout. Also, the Potency result in [3], in experiment [4] and in experiment [5] was “inactive” in each case.

On to `CCCC1C(=O)N2C(N(C)C)=Nc3ccc(C)cc3N2C1=O` (stereo not drawn), for which the Potency result in [1], in experiment [6], in experiment [7], in [9], in experiment [2] and in [3] was “inactive” each time. For the same compound, the Potency entry in experiment [4] and in experiment [5] was “inactive” in each case.

Turning to `Cc1onc(-c2ccccc2)c1C(=O)N[C@@H]1C(=O)N2[C@@H]1SC(C)(C)[C@@H]2C(=O)O`, the Potency entry in experiment [1], in experiment [6], in experiment [7], in [9], in [2] and in experiment [3] was “inactive” in each case. Besides, the Potency result in experiment [4] and in [5] was “inactive” throughout.

Regarding `O=C(COc1ccc(Cl)cc1)OCCNC12CC3CC(CC(C3)C1)C2`, the Potency entry in experiment [8], in experiment [6], in experiment [7], in experiment [9], in experiment [10] and in [2] was “inactive” throughout. Further, the Potency entry in [3], in [4] and in experiment [5] was “inactive” in each case.

In the case of `C#CCC(Cc1cnc2nc(N)nc(N)c2n1)c1ccc(C(=O)N[C@@H](CCC(=O)O)C(=O)O)cc1` (stereo partly drawn), the Potency in [1] is 0.266 µM (active); in [6] it was 0.266 µM (active); in experiment [7], 0.211 µM (active). Also, the Potency result in [9], in experiment [2], in experiment [3] and in experiment [5] was “inactive” each time.

Turning to `O=C(O)CCC/C=C\C[C@@H]1[C@@H](/C=C/[C@@H](O)COc2cccc(C(F)(F)F)c2)[C@H](O)C[C@@H]1O`, the Potency entry in experiment [8], in experiment [6], in [7], in experiment [9], in experiment [10] and in [2] was “inactive” in each case. Besides, the Potency result in experiment [3], in experiment [4] and in [5] was “inactive” in each case.

Regarding `CCCCCCOc1ccc(C(=N)N(CCCC)CCCC)c2ccccc12`, the Potency result in experiment [8], in experiment [2], in experiment [3], in [4] and in experiment [5] was “inactive” each time. The Potency in experiment [6] is 21.1 µM (active); in experiment [7], 23.7 µM (active); in experiment [9] it was 26.6 µM (active); in experiment [10], 8.41 µM (active).

As for `Cc1cc(/C=C/c2ccc3cc(N(C)C)ccc3[n+]2C)c(C)n1-c1ccccc1`, the values for the Potency in [1], in experiment [6] and in [10] were 9.02 µM (active), 5.07 µM (active) and 1.43 µM (active), respectively. Also, the Potency result in [9], in experiment [3] and in experiment [4] was “inactive” throughout.

With `Nc1nc2[nH]cc(CCc3ccc(C(=O)N[C@@H](CCC(=O)O)C(=O)O)cc3)c2c(=O)[nH]1`, the Potency result in experiment [8], in experiment [6], in [7], in experiment [9], in experiment [10] and in experiment [2] was “inactive” throughout. The Potency result in experiment [3] and in [4] was “inactive” each time.

As to `C=CCNC1=C2C[C@@H](C)C[C@H](OC)[C@H](O)[C@@H](C)/C=C(\C)[C@H](OC(N)=O)[C@@H](OC)/C=C\C=C(/C)C(=O)NC(=CC1=O)C2=O`, the Potency in experiment [1] was 0.168 µM (active). Besides, the Potency entry in experiment [6], in experiment [9], in [2], in [3], in experiment [4] and in experiment [5] was “inactive” in each case.
